# Experimental data: the supplement of paper PMC10933113
# A number with no mark means an inactive call.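 How the source made its calls: active = curve rank above 3; inactive = curve rank 0.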
# System: KeratinoSens (HaCaT ARE-luciferase) cells
# Assay: Nrf2/ARE luciferase activation call in qHTS KeratinoSens assay (1 = active, 0 = inactive)
row,Structure (SMILES),Nrf2/ARE luciferase activation call
1,CN(C)CCOc1ccccc1Cc1ccccc1.O=C(O)CC(O)(CC(=O)O)C(=O)O,not active ARE inducer (skin sensitizer alert)
2,CCCCCC[n+]1ccccc1.O=S(=O)([O-])C(F)(F)F,not active ARE inducer (skin sensitizer alert)
3,CCN(CC)CCc1nc(-c2ccccc2)no1.O=C(O)CC(O)(CC(=O)O)C(=O)O,not active ARE inducer (skin sensitizer alert)
4,CC(C)OC(=O)OCOP(=O)(CO[C@H](C)Cn1cnc2c(N)ncnc21)OCOC(=O)OC(C)C.O=C(O)C=CC(=O)O,not active ARE inducer (skin sensitizer alert)
5,CCN(CC)CCOC(=O)C1(c2ccccc2)CCCC1.CCN(CC)CCOC(=O)C1(c2ccccc2)CCCC1.O=S(=O)(O)CCS(=O)(=O)O,not active ARE inducer (skin sensitizer alert)
6,CN1Cc2c(N)cccc2C(c2ccccc2)C1.O=C(O)/C=C\C(=O)O (stereo not given),not active ARE inducer (skin sensitizer alert)
7,Cn1c(=O)c2c(ncn2C)n(C)c1=O.O=C(O)CC(O)(CC(=O)O)C(=O)O,not active ARE inducer (skin sensitizer alert)
8,CN(C)CCOC(C)(c1ccccc1)c1ccccn1.O=C(O)CCC(=O)O (stereo not given),not active ARE inducer (skin sensitizer alert)
9,C[NH+](C)CCC(c1ccccc1)c1cccc[nH+]1.O=C([O-])/C=C\C(=O)[O-] (stereo not given),not active ARE inducer (skin sensitizer alert)
10,Nc1c2c(nc3ccccc13)CCCC2O.O=C(O)/C=C\C(=O)O (stereo not given),not active ARE inducer (skin sensitizer alert)
11,C[C@@H](CN(C)C)CN1c2ccccc2Sc2ccccc21.C[C@@H](CN(C)C)CN1c2ccccc2Sc2ccccc21.O=C(O)[C@@H](O)[C@@H](O)C(=O)O,not active ARE inducer (skin sensitizer alert)
12,C[n+]1c2cc(N)ccc2cc2ccc(N)cc21.Nc1ccc2cc3ccc(N)cc3nc2c1.[Cl-],active ARE inducer (skin sensitizer alert)
13,C[NH+](C)CCC(c1ccc(Cl)cc1)c1ccccn1.O=C([O-])/C=C\C(=O)O (stereo not given),not active ARE inducer (skin sensitizer alert)
14,CCC[N+]1(C)CCCC1.O=S(=O)([O-])C(F)(F)F,not active ARE inducer (skin sensitizer alert)
15,CCn1cc[n+](C)c1.Cc1ccc(S(=O)(=O)[O-])cc1,not active ARE inducer (skin sensitizer alert)
16,CCC1=C[C@@H]2C[N@](C1)Cc1c([nH]c3ccccc13)[C@@](C(=O)OC)(c1cc3c(cc1OC)N(C)[C@H]1[C@@](O)(C(=O)OC)[C@H](OC(C)=O)[C@]4(CC)C=CCN5CC[C@]31[C@@H]54)C2.O=C(O)C(O)C(O)C(=O)O.O=C(O)C(O)C(O)C(=O)O,active ARE inducer (skin sensitizer alert)
17,O=C(CCC1CCN(Cc2ccccc2)CC1)c1ccc2c(c1)NCCCC2.O=C(O)/C=C/C(=O)O,not active ARE inducer (skin sensitizer alert)
18,CCCC[n+]1ccccc1.O=S(=O)([O-])C(F)(F)F,not active ARE inducer (skin sensitizer alert)
19,CCCc1nn(C)c2c(=O)[nH]c(-c3cc(S(=O)(=O)N4CCN(C)CC4)ccc3OCC)nc12.O=C(O)CC(O)(CC(=O)O)C(=O)O,not active ARE inducer (skin sensitizer alert)
20,COc1ccc(CN(CCN(C)C)c2ccccn2)cc1.O=C(O)/C=C\C(=O)O,not active ARE inducer (skin sensitizer alert)
